Laboratory results as given in the supplement of paper PMC13380429.

What was measured:
[1] = test system: Vero E6 infected with SARS-CoV-2; experiment: morphology score (similarity to uninfected cells); higher = more like uninfected cells; details: 24 h
[2] = test system: Vero E6 infected with SARS-CoV-2; experiment: SARS-CoV-2 infection rate relative to infected DMSO; higher = more infection, active = 60 or less; details: 24 h

Compound: CC(C)(NS(=O)(=O)c1ccc(Oc2ccc(F)cc2)cc1)C(=O)NO (10 µM)
- morphology score [1]: 0.193
- SARS-CoV-2 infection rate [2]: 99% (inactive)

Compound: C[C@@H]1CC[C@H]2C(C)(C)[C@H]3C[C@@]12CC[C@@]3(C)O [cedrol] (10 µM)
- morphology score [1]: 0.0579
- SARS-CoV-2 infection rate [2]: 95.5% (inactive)

Compound: C[C@H]1c2cccc(O)c2C(=O)C2=C(O)[C@]3(O)C(=O)C(C(N)=O)=C(O)[C@@H](N(C)C)[C@@H]3[C@@H](O)[C@@H]21 [doxycycline] (10 µM)
- morphology score [1]: 0.0783
- SARS-CoV-2 infection rate [2]: 97% (inactive)

Compound: O=C1[O][SbH]23[O]C(=O)C([O]2)C2[O][SbH]4([O]C(=O)C([O]4)C1[O]3)[O]C2=O [antimonyl] (10 µM)
- morphology score [1]: 0.138
- SARS-CoV-2 infection rate [2]: 99.5% (inactive)

Compound: CCN1C(=O)CNc2ncc(-c3ccc(-c4nc[nH]n4)nc3C)nc21 (10 µM)
- morphology score [1]: -0.0465
- SARS-CoV-2 infection rate [2]: 96.5% (inactive)

Compound: COc1ccccc1N1CCN(CCCCNC(=O)c2ccc(-c3ccc(C(C)=O)cc3)cc2)CC1 (10 µM)
- morphology score [1]: -0.218
- SARS-CoV-2 infection rate [2]: 113% (inactive)

Compound: O=C(NC[C@H](O)CO)c1ccncc1Nc1ccc(I)cc1F (0.833333 µM)
- morphology score [1]: -0.139
- SARS-CoV-2 infection rate [2]: 114% (inactive)

Compound: CN(C)CCC=C1c2ccccc2CCc2ccccc21 [amitriptyline] (10 µM)
- morphology score [1]: 0.0472
- SARS-CoV-2 infection rate [2]: 100% (inactive)

Compound: Cn1nnnc1SCC1=C(C(=O)O)N2C(=O)[C@@H](NC(=O)[C@H](OC=O)c3ccccc3)[C@H]2SC1 [cefamandole-nafate] (10 µM)
- morphology score [1]: 0.0598
- SARS-CoV-2 infection rate [2]: 102% (inactive)

Compound: CCn1cc(-c2cccc(C(F)(F)F)c2)c2sc(C(=N)NC3CCS(=O)(=O)CC3)cc2c1=O (10 µM)
- morphology score [1]: -0.122
- SARS-CoV-2 infection rate [2]: 110% (inactive)
